This is one part of a sample in which hits are shown more often than they occur.
KDM5B inh: Primary screen for KDM5B Histone Demethylases FDH-coupled qHTS; actives 2.6% (n = 220,000); Lysine-specific demethylase 5B (Homo sapiens), Q9UGL1; KDM5B demethylase, FDH-coupled NADH fluorescence (FDH is formaldehyde dehydrogenase); Potency, µM (highest dose often 57.7 µM), actives largely listed as inhibitors; active = well fitted inhibition curve with a large enough effect; also: 0% is about no effect; nearly all actives have a fitted effect of over 70% in size
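qHTS format, multiple compound concentrations. Buffer 50 mM HEPES pH 7.5/0.01% Tween-20; 200 nM KDM5BΔAP final; 10 min compound preincubation; substrate-mix levels 12.5 µM peptide, 25 µM α-KG, 0.25 mM NAD⁺; 30 min RT; ΔRFU.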
* = called active by the depositor. Potency is read from the fitted curve at half-maximal effect.

For COc1ccc(C(=O)/C=C/c2ccc(F)c(F)c2)cc1CSCC(=O)O the results were KDM5B inh inactive.
O=C(NCc1ccc(F)cc1)c1ccc2oc(=O)n(Cc3ccccc3)c2c1 was read as KDM5B inh inactive.
`O=C(NCCCN1CCCCC1)c1cccnc1N1CC2CC(C1)[C@H]1CCCC(=O)N1C2` (some centres undefined) gave KDM5B inh 28.2µM*.
Screening COc1ccc(-c2nc(CSCC(=O)NCc3cccnc3)c(C)o2)cc1 returned KDM5B inh inactive.
For CSCC(=O)N[C@H]1CCN2C(=O)c3cc(-c4cccc(C)c4C)ccc3NC(=O)[C@H]12 the results were KDM5B inh inactive.
For COc1ccc2nc(C)c(C(=O)NC34CC5CC(CC(C5)C3)C4)cc2c1 the results were KDM5B inh inactive.
Screening COC(=O)c1c(NC(=O)c2ccc(OC)cc2)c2cc(NC(C)CCn3cccn3)cnc2n1C (centres undefined) returned KDM5B inh inactive.
`NC(=O)COc1ccc(C(=O)N[C@@H]2CN(C(=O)NC3CCCCC3)CCC[C@H]2O)cc1` gave KDM5B inh inactive.
Screening Cn1c(CNC(=O)c2cc3c(s2)CN(C2CC2)C3)nc2ccccc21 returned KDM5B inh 12.6µM*.
`Cn1c(CNC(=O)C2(Cc3ccccc3)CCCCC(=O)N2)nc2ccccc21` (centres undefined) gave KDM5B inh 17.8µM*.
COC(=O)CNC(=O)c1cc(-c2ccccc2Cl)nc2ccc(Br)cc12 was read as KDM5B inh inactive.
O=C1NCc2ccccc2CC12CCCCN2Cc1ccccc1 (centres undefined) was read as KDM5B inh inactive.
COc1ccc(/C=C(/CCCC(=O)O)c2nc3ccccc3s2)cc1C was read as KDM5B inh inactive.
COc1ccc(C(=O)N2CC[C@@H](CC(=O)O)[C@@H](CCN3CCC(C(N)=O)CC3)C2)cc1 was read as KDM5B inh inactive.
`Cc1cc(C(F)(F)F)nc(CNC(=O)c2ccc3cccc(F)c3n2)n1` gave KDM5B inh 22.4µM*.
Screening C#CCN(CCC(=O)NC(N)=O)Cc1ccc(C)cc1 returned KDM5B inh inactive.
O=C(N[C@H]1CCN2C(=O)c3cc(-c4cccs4)ccc3NC(=O)[C@H]12)c1cccs1 was read as KDM5B inh 31.6µM*.
`COCCN1CCOc2nc(-c3ccc(F)c(Cl)c3)ncc2C1=O` gave KDM5B inh inactive.
CC(C)CNc1ccc2c(n1)C(C)(C(=O)NC1CCOCC1)CN(Cc1ccccc1)C2 (centres undefined) was read as KDM5B inh inactive.
For COCCNC(=O)CCc1ccc2c(c1)CN(C(=O)NC(C)C)CCO2 the results were KDM5B inh inactive.
Screening Cc1ccc(Cl)c(OCc2n[nH]c(=S)n2C)c1 returned KDM5B inh inactive.
Screening Cc1ccc2nc(C)c(C)c(C(=O)NCc3nc(-c4ncccn4)no3)c2c1 returned KDM5B inh 28.2µM*.
`COc1cccc(CN2Cc3nc(Oc4ccccc4)ccc3OCC2=O)c1` gave KDM5B inh inactive.
`Cn1c(=O)[nH]c(=O)c2c1nc(SCC(=O)Nc1ccccc1)n2CCCc1ccccc1` gave KDM5B inh inactive.
`COc1ccccc1CN1C[C@@H](CO)[C@H](c2ccccn2)C1` gave KDM5B inh inactive.
`O=C(c1ccccc1F)N1C[C@@H](CO)[C@H](c2nc(C3CC3)no2)C1` gave KDM5B inh inactive.
For COC(=O)c1sc(NC(=O)CN2CCc3ccccc32)c(C(=O)OC)c1C the results were KDM5B inh inactive.
For CC1CCN(C(CNC(=O)c2cc3ccccc3oc2=O)c2cccs2)CC1 (centres undefined) the results were KDM5B inh inactive.
For CCCC(=O)N1CCN(c2ccc(NC(=O)C3(c4ccccc4)CCCC3)cc2)CC1 the results were KDM5B inh inactive.
For O=C(NC1CCCC1)c1ccc2nnc(-c3cncc(Cl)c3)n2c1 the results were KDM5B inh 100µM*.
Screening Cc1ccc(C(=O)NCCn2ccn3nc(-c4cc(C)ccc4C)cc3c2=O)cc1 returned KDM5B inh inactive.
`CC(C)(C)c1ccc(C(=O)NCCC(=O)NC2CCCCCC2)cc1` gave KDM5B inh inactive.
CCC(=O)OC1=C(C(C)=O)N(C)S(=O)(=O)c2ccccc21 was read as KDM5B inh inactive.
COc1ccccc1CCC(=O)N[C@@H]1CN(c2ccncn2)C[C@H]1CO was read as KDM5B inh inactive.
`CCn1nccc1C(=O)N1CCCn2cc(-c3ccccc3F)nc21` gave KDM5B inh inactive.
COc1ccccc1N1CCCc2ncc(C(=O)N3CCC[C@@H]3c3ccc(F)cc3)cc21 was read as KDM5B inh inactive.
For O=C(N[C@@H]1CCC[C@@H]1C(=O)NCCc1ccccc1)c1ccncc1 the results were KDM5B inh inactive.
C#CCOC(=O)CCC(=O)O was read as KDM5B inh inactive.

Screening results deposited in PubChem by National Center for Advancing Translational Sciences (NCATS).
